Results filed as inconclusive are left out. Calls of active or inactive are those of the source. Unless noted, the call rests on the fitted dose curve.
Key:
[1] = Nuclear factor erythroid 2-related factor 2/antioxidant responsive element (Nrf2/ARE) small molecule agonists: luciferase reporter gene qHTS assay in human keratinocytes (AID 1919969); further: nearly all actives have a fitted effect of over 35% in size; further: potency means the concentration at half of the fitted maximal effect
[2] = target: Gonadotropin-releasing hormone receptor (Homo sapiens) (UniProt P30968); test: Human gonadotropin-releasing hormone receptor (GnRHR) small molecule agonists, calcium flux assay in GnRHR-HEK293 cells (AID 1920063); further: nearly all actives have a fitted effect of over 35% in size; further: potency means the concentration at half of the fitted maximal effect
In short: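 Compounds dissolved in DMSO are pin-transferred onto dye-loaded GnRHR-HEK293 cells, which were seeded 18 h before at 37 C/5% CO2. Calcium signal is read as fluorescence intensity at 1 s intervals for 3 min.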

[3] = G protein-coupled receptor (GPCR) small molecule agonists, calcium flux assay: HEK293 wild type cell line counter screen (AID 1920065)
In short: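 Tox21 10K compounds, 15 concentrations each in triplicate, pin-transferred in DMSO onto dye-loaded cells; kinetic read at 480/540 nm for 3 min, 1 s intervals.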

[4] = p53 small molecule agonists, cell-based qHTS assay with human liver microsomes (AID 1963577);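 further: p53 response element beta-lactamase reporter cells with liver microsomes plus NADPH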
In short: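 HLM-supplemented p53RE-bla reporter assay: 16 h compound exposure at 37 C, microsomes and NADPH each 0.5 mg/mL final, read by fluorescence intensity.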

[5] = p53 small molecule agonists, cell-based qHTS assay with rat liver microsomes (AID 1963578)
In short: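 Quantitative HTS of the Tox21 10K library: p53RE-bla cells, rat liver microsomes plus NADPH at 0.5 mg/mL final each, 16 h at 37 C, beta-lactamase fluorescence detection.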

[6] = p53 small molecule agonists, cell-based qHTS assay with rat liver microsomes: qHTS cell viability counter screen (AID 1963580); further: nearly all actives have a fitted effect of over 45% in size; further: potency means the concentration at half of the fitted maximal effect
In short: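 After the beta-lactamase ratio was read, CellTiter-Glo was added to the same wells and luminescence measured at 30 min; cells had been treated 16 h at 37 C with compounds, rat liver microsomes and NADPH (0.5 mg/mL final each).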

[7] = p53 small molecule agonists, cell-based qHTS assay: qHTS cell viability counter screen (AID 1963581); further: nearly all actives have a fitted effect of over 45% in size
In short: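 ATP content measured by luminescence in HCT-116 p53RE-bla cells treated 16 h at 37 C, same wells as the reporter screen.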

[8] = target: 5-hydroxytryptamine receptor 2A (Homo sapiens) (UniProt P28223); test: 5-hydroxytryptamine receptor 2A (HTR2A) small molecule antagonists, cell-based qHTS assay (AID 1963586); further: nearly all actives have a fitted effect of over 45% in size; further: potency means the concentration at half of the fitted maximal effect
In short: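 CHO cells stably expressing human HTR2A were plated for 18 h at 37 C, then loaded with calcium dye for 1 h. Compounds were preincubated 5 min at room temperature before DOI (4 nM solution) was added. Kinetic fluorescence was read for 3 min.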

[9] = target: 5-hydroxytryptamine receptor 2A (Homo sapiens) (UniProt P28223); test: 5-hydroxytryptamine receptor 2A (HTR2A) small molecule agonists, cell-based qHTS assay (AID 1963587); further: nearly all actives have a fitted effect of over 30% in size; further: potency means the concentration at half of the fitted maximal effect
In short: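 CHO cells stably expressing human HTR2A, plated 18 h, loaded with calcium dye 1 h at 37 C. Agonist mode: compounds added and intracellular calcium fluorescence recorded kinetically for 2 min at 1 sec intervals.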

[10] = target: Muscarinic acetylcholine receptor M1 (Homo sapiens) (UniProt P11229); test: Cholinergic receptor muscarinic 1 (CHRM1) small molecule agonists, cell-based qHTS assay (AID 1963589); further: nearly all actives have a fitted effect of over 35% in size
In short: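 Homogeneous fluorescence calcium flux, agonist mode. Human M1-expressing CHO cells; compound dosed at 15 concentrations, three independent runs; signal sampled every 1 sec.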

[11] = cAMP Responsive Elements (CRE) small molecule agonists, cell-based qHTS assay (AID 1963590)
In short: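 HEK 293T cells stably bearing CRE-bla were plated at 2,000 cells per well and rested 18 h. Compounds, positive controls or DMSO were added for 3 h at 37 C. LiveBLAzer B/G substrate was then loaded for 2 h at room temperature.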

[12] = cAMP Responsive Elements (CRE) small molecule antagonists, cell-based qHTS assay (AID 1963591; active means well fitted inhibition curve with a large enough effect in the signal ratio in the repeat runs, not every such curve was filed as active; the % refers to the signal ratio)
In short: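 First, CRE-bla HEK293T cells settled 18 h at 37 C. Next, compound and 0.25 uM final NKH477 were applied for 3 h. Last, LiveBLAzer B/G substrate was loaded for 2 h at room temperature.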

[13] = target: D(2) dopamine receptor (Homo sapiens) (UniProt P14416); test: Dopamine D2 receptor (DRD2) small molecule agonists, cell-based qHTS assay (AID 1963594); further: nearly all actives have a fitted effect of over 35% in size
In short: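 HEK293 cells stably expressing human DRD2, pre-treated with PDE inhibitor Ro20-1724 (0.1 mM final) and compound 10 min at room temperature, then stimulated with NKH477 (200nM […]) for 30 min. cAMP read by HTRF (665/620 nm).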

[14] = target: D(2) dopamine receptor (Homo sapiens) (UniProt P14416); test: Dopamine D2 receptor (DRD2) small molecule antagonists, cell-based qHTS assay (AID 1963595; active means well fitted inhibition curve with a large enough effect in the signal ratio in the repeat runs, with a control signal flat; the % refers to the signal ratio)
In short: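 Human DRD2 antagonist qHTS measuring cAMP by HTRF. The cells are exposed to compound for 10 min, then to NKH477 (200 nM) and quinpirole (12 nM) for 30 min at RT, with Ro20-1724 (0.1 mM) present throughout.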

[15] = p53 small molecule agonists, cell-based qHTS assay with human liver microsomes: qHTS cell viability counter screen (AID 1963579); further: nearly all actives have a fitted effect of over 45% in size
In short: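 Viability of p53RE-bla cells is measured as CellTiter-Glo luminescence following a 16 h, 37 C incubation with compound, liver microsomes from human donors and NADPH.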

[16] = p53 small molecule agonists, cell-based qHTS assay (AID 1963582; active means well fitted activation curve with a large enough effect in the signal ratio in the repeat runs, not every such curve was filed as active; the % refers to the signal ratio)
In short: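 16 h compound exposure (37 C) of p53 response element–bla cells, preceded by 5 h recovery at 37 C/5% CO2; read-out via LiveBLAzer B/G FRET substrate, 2 h RT, fluorescence intensity.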

[17] = target: Muscarinic acetylcholine receptor M1 (Homo sapiens) (UniProt P11229); test: Cholinergic receptor muscarinic 1 (CHRM1) small molecule antagonists, cell-based qHTS assay (AID 1963588); further: nearly all actives have a fitted effect of over 40% in size
In short: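 Compounds were tested at 15 concentrations in three independent runs. Dye-loaded CHRM1-CHO cells were exposed 5 min at room temperature before stimulation by acetylcholine added at 50nM. Intracellular calcium was read kinetically on FDSS for 3 min.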

[18] = target: Beta-2 adrenergic receptor (Homo sapiens) (UniProt P07550); test: Adrenergic beta2 receptor (ADRB2) small molecule antagonists, cell-based qHTS assay (AID 1963592); further: series mostly up to about 92 µM; nearly all actives have a fitted effect of over 50% in size
In short: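 Assay format: CHO-ADRB2 cells, 18-20hr seeding at 37C/5% CO2, then compound plus 1nM isoproterenol agonist mix for 0.5hr RT. Homogeneous time-resolved fluorescence cAMP detection after 1hr, expressed as 665/615 nm ratio.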

[19] = target: Beta-2 adrenergic receptor (Homo sapiens) (UniProt P07550); test: Adrenergic beta2 receptor (ADRB2) small molecule agonists, cell-based qHTS assay (AID 1963593);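 further: CHO cells stably overexpressing human ADRB2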
In short: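 CHO cells stably over-expressing ADRB2 were plated overnight at 37C, then dosed with compounds plus a stimulation mix containing 100uM IBMX and 25uM Ro-20-1724 for 0.5hr at room temperature. cAMP was measured by HTRF competition, 1hr.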

[20] = target: KiSS-1 receptor (Homo sapiens) (UniProt Q969F8); test: Human kisspeptin (KISS1R) small molecule agonists, calcium flux assay in KISS1R-HEK293 cells (AID 1920064; active means well fitted activation curve with a large enough effect in the repeat runs)
In short: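 Cell line: HEK293, stable human KISS1R. Dye loading 1 h at 37 C after 18 h culture. Read: kinetic fluorescence, 480/540 nm, 3 min at 1 s intervals.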

Measured: Potency

Gonadotropin-releasing hormone receptor (Homo sapiens), sequence (P30968 whole entry, looked up): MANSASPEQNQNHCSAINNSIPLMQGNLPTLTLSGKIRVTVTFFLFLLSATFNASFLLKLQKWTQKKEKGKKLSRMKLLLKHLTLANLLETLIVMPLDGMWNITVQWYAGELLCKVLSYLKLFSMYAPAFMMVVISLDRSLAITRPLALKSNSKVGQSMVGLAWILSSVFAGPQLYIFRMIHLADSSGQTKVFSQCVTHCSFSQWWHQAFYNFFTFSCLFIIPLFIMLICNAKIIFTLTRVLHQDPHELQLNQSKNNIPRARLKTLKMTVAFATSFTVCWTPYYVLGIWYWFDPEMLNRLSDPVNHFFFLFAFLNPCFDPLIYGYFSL
Muscarinic acetylcholine receptor M1 (Homo sapiens), sequence (P11229 whole entry, looked up): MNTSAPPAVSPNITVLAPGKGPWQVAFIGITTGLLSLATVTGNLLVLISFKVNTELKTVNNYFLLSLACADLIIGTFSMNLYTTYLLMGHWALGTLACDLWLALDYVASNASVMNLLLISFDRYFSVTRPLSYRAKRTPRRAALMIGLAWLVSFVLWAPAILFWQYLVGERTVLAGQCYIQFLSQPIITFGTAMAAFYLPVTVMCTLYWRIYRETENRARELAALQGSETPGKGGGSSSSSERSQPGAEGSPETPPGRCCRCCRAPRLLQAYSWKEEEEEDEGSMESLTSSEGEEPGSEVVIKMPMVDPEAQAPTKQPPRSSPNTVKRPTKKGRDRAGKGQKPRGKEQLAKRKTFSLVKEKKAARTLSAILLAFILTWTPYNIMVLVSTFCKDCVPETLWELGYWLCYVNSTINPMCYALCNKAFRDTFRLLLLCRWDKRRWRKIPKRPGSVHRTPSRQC
D(2) dopamine receptor (Homo sapiens), sequence (P14416 whole entry, looked up): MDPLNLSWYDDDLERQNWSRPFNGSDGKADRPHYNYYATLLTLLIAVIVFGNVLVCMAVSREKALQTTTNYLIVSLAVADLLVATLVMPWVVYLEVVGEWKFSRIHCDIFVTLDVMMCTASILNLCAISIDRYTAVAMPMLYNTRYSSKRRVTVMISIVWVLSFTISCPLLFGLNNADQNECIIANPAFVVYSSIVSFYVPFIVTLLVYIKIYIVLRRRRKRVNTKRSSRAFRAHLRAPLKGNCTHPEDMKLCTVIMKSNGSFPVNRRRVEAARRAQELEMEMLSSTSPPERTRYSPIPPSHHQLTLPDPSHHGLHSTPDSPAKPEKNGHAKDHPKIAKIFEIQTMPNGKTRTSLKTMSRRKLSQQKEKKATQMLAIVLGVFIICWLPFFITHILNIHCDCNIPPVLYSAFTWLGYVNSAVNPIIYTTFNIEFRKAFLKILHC
Beta-2 adrenergic receptor (Homo sapiens), sequence (P07550 whole entry, looked up): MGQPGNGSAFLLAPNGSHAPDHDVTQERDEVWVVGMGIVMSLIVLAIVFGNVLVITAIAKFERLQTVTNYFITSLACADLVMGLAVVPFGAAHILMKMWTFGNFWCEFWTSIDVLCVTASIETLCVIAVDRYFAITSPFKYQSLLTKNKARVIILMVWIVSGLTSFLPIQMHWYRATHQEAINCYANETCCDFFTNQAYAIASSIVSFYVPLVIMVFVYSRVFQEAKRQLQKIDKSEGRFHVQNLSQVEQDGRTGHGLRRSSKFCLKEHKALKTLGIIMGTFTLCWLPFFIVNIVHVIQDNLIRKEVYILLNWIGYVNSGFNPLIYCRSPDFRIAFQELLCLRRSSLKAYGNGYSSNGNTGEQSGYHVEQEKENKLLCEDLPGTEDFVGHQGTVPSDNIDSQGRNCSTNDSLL
KiSS-1 receptor (Homo sapiens), sequence (Q969F8 whole entry, looked up): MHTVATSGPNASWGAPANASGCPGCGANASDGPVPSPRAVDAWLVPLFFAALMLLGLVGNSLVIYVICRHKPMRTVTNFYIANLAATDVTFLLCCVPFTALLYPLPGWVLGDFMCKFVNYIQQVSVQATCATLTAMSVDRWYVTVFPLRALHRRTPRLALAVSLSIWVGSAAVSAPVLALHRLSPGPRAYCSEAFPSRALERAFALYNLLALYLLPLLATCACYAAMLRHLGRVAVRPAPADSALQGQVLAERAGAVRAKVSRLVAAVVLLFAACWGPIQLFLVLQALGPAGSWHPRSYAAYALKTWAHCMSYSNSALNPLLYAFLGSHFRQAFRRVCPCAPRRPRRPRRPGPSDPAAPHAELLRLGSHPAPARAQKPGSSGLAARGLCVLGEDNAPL
5-hydroxytryptamine receptor 2A (Homo sapiens), sequence (P28223 whole entry, looked up): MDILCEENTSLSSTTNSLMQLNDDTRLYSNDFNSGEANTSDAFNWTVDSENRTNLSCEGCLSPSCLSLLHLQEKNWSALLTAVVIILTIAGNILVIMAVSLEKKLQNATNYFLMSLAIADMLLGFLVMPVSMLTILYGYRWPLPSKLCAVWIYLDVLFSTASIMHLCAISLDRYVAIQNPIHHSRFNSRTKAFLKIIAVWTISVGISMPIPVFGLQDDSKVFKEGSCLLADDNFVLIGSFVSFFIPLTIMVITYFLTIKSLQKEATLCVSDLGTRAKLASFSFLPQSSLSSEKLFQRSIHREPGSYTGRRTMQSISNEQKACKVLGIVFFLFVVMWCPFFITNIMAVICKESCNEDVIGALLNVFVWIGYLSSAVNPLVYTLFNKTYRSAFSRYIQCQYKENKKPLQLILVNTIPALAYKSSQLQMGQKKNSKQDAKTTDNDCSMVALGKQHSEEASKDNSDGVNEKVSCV

Oc1cccc2c(O)cccc12
active: [1] 27.3 µM | [6] 32.4 µM
not listed: [15] | [16] | [17] | [18] | [19] | [20]
inactive: all other assays above

O[C@@H](c1cc(C(F)(F)F)nc2c(C(F)(F)F)cccc12)[C@H]1CCCCN1
active: [2] 16.9 µM | [8] 3.65 µM | [9] 10.7 µM
inactive: [1] | [3] | [4] | [5] | [15] | [6] | [13] | [14]

CCCCCCCCCCCCCCCCC(C(=O)O)C(O)(CC(=O)O)C(=O)O (stereo unspecified)
active: [8] 13 µM
not listed: [4] | [7] | [9] | [20]
inactive: all other assays above

CC(C)C(OC(=O)c1ccccc1)C(C)(C)COC(=O)c1ccccc1 (stereo unspecified)
active: [1] 30.6 µM
not listed: [2] | [11] | [12] | [16] | [19]
inactive: all other assays above

CC1CCCCN1CCCOC(=O)c1ccc(OC2CCCCC2)cc1 (stereo unspecified)
not listed: [2] | [8] | [9] | [16] | [17] | [19]
inactive: all other assays above

C[C@H](CCC(=O)O)[C@H]1CC[C@H]2[C@@H]3CC[C@@H]4C[C@H](O)CC[C@]4(C)[C@H]3CC[C@]12C
active: [9] 24.4 µM
not listed: [2] | [8] | [11] | [16]
inactive: all other assays above

From PubChem BioAssay (Tox21)
